The values that follow come from PubChem BioAssay AID463082 (The Scripps Research Institute Molecular Screening Center, 2010).

In all, about 330,000 compounds went through this assay and about 4,900 (1.5%) were called active.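 The calls were made as follows: active = inhibition above the mean inhibition across the screen plus 3 SD (cut at about 25% in these data); inactive = the rest.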 Only a selection was taken, and actives are over-represented in it overall.

For this experiment, the target named is Platelet-activating factor acetylhydrolase (Homo sapiens) (UniProt Q13093). Description: inhibition of plasma PAF acetylhydrolase – biochemical, fluorescence polarization, human, primary screen (AID 463082).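 Also: inhibitors block binding of the rhodamine activity-based probe so polarization drops; 0% = enzyme with DMSO and 100% = wells lacking pPAFAH.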 The following applies: recombinant pPAFAH, FP-rhodamine probe fluorescence polarization; at 3.39 µM; active compounds read high. (Polarisation of emitted light reports the rotation of a fluorescent probe.)
Sequence of Platelet-activating factor acetylhydrolase (Homo sapiens) (Q13093 whole entry, looked up): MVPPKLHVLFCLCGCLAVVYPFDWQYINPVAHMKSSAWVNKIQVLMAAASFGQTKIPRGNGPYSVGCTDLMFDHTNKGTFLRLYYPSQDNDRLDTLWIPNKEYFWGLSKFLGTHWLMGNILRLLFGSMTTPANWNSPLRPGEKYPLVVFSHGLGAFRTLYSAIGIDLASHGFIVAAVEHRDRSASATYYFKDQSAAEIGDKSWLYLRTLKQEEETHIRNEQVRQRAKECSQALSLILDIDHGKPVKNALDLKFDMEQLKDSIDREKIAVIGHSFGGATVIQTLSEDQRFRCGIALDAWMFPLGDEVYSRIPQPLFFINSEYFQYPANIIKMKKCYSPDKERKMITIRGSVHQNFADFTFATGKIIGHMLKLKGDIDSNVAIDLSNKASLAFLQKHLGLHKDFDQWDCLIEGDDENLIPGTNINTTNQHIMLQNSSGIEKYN
As usually defined, the inhibition is the change of the read-out against control, counted positive when it falls. With `CN(C)c1ccc(/C=C2\CC3C4CC=C5CC(O)CCC5(C)C4CCC3(C)C2=O)cc1` (stereo not given), the inhibition was 3.94% (inactive).

Take `O=C1NC(=O)N(c2ccccc2)C(=O)/C1=C/c1ccc([N+](=O)[O-])s1`: the inhibition is 58% (active). The figure for `COc1ccc(N2C(=O)/C(=C/c3ccco3)C(=O)NC2=S)cc1` is 39.7% (active); for `COC(=O)C1=C(c2ccc(C(C)=O)cc2)C[C@@H]2CC[C@H]1N2C(=O)NCCNC(C)=O` it is 3.68% (inactive).

In the case of `CCOC(=O)C1CN(C)CCC1=O` (stereo not given), the inhibition was 4.48% (inactive). With `CN1CCN(Cc2ccc(OC(F)(F)F)cc2)CC1` the figure was -4.99% (inactive); with `COc1ccccc1NC(=O)N1C[C@@H]2C[C@@H](C1)c1cccc(=O)n1C2`, 5.55% (inactive); with `CC(C)(C)c1ccc(CN2C(=O)CN=C(c3ccccc3)c3ccccc32)cc1`, -2.71% (inactive). With `O=C1CC(=O)N(Cc2ccccc2)C(=O)N1CCCCCCN1C(=O)CC(=O)N(Cc2ccccc2)C1=O` the figure was 41.3% (active); with `Cc1ccccc1N1C(=O)NC(=O)/C(=C\c2cc(C)n(C)c2C)C1=O`, -0.82% (inactive). With `COc1ccc(CN2C(=O)NC(=O)/C(=C\c3ccc(OC)c(OC)c3OC)C2=O)cc1` the figure was 2.22% (inactive); with `O=c1[nH]c(CN2CC=C(c3ccccc3)CC2)nc2scc(-c3cccs3)c12`, 8.85% (inactive); with `Cn1cc(C(=O)OCC(=O)N2CCCC2)c2ccccc21`, -2.21% (inactive). Regarding `O=C(COC(=O)Cc1ccccc1)Nc1ccc(F)cc1`, the inhibition was 23.1% (inactive).

In the case of `CSc1nc2ccc(C)cc2c(=O)n1-c1cccnc1`, the inhibition was -1.83% (inactive). The figure for `Cc1ccccc1NC(=O)COC(=O)c1cc(C)n(C2CC2)c1C` is 3.84% (inactive); for `O=[N+]([O-])c1ccc(C2C3C(c4ccccc4)=NC4(CCCCC4)N32)cc1` (stereo not given) it is 6.5% (inactive); for `NCCc1ccc(S(=O)(=O)F)cc1` it is 59.5% (active).

As to `C/C(=N/O)c1ccc2ccc3ccccc3c2c1`, the inhibition is 1.83% (inactive). Turning to `COc1cccc(C(=O)N2C[C@H]3C[C@@H](C2)c2cccc(=O)n2C3)c1`, the inhibition was 3.04% (inactive). With `Cc1nn(-c2ccccc2)c(C)c1NC(=O)COC(=O)Cc1ccccc1` the figure was 46.5% (active); with `O=C(CN1CCCC1=O)NCCc1ccccc1`, 6.04% (inactive); with `COc1cccc(N2C(=O)NC(=O)/C(=C\c3cn(C)c4ccccc34)C2=O)c1`, 0.95% (inactive).

Turning to `COC(=O)C1=C(c2cc3ccccc3s2)C[C@@H]2CC[C@H]1N2C(=O)NC(C)C`, the inhibition is 4.37% (inactive). `C=Cn1ccnc1P(=S)(c1cc(N(CC)CC)ns1)c1nccn1C=C`: the inhibition is -4.36% (inactive).
